# Calls of active or inactive are those of the source. Unless noted, no rule for the calls is given here.
# Columns and labels:
# [1] = compounds binding Alexa647 anti-His antibody – biochemical, small-molecule microarray, 635 nm fluorescence, artefact control for SMM control protein annotation, primary screen (AID 1128); settings: higher = more signal;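 also: score merges feature fluorescence with signal-to-noise for each printed compound spot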
# [2] = tested on: Human papillomavirus type 1a E7 protein (residues 1-88); assay: HPV1a E7 small-molecule binders, primary screen, biochemical, small-molecule microarray, residues 1-88, 635 nm (AID 1129); settings: small-molecule microarray binding, fluorescence 635 nm; higher = more signal
# [3] = biological target: Focal adhesion kinase 1 (Homo sapiens) (UniProt Q05397); assay: PTK2 protein binding on printed compound slides – biochemical, small-molecule microarray, 635/667 nm fluorescence, BSA, DTT, primary screen (AID 1130); settings: 635 nm fluorescence, higher = more signal;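 also: composite of spot emission at 667 nm and signal to noise over triplicate slides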
# Sequence of Focal adhesion kinase 1 (Homo sapiens) (Q05397 whole entry, looked up): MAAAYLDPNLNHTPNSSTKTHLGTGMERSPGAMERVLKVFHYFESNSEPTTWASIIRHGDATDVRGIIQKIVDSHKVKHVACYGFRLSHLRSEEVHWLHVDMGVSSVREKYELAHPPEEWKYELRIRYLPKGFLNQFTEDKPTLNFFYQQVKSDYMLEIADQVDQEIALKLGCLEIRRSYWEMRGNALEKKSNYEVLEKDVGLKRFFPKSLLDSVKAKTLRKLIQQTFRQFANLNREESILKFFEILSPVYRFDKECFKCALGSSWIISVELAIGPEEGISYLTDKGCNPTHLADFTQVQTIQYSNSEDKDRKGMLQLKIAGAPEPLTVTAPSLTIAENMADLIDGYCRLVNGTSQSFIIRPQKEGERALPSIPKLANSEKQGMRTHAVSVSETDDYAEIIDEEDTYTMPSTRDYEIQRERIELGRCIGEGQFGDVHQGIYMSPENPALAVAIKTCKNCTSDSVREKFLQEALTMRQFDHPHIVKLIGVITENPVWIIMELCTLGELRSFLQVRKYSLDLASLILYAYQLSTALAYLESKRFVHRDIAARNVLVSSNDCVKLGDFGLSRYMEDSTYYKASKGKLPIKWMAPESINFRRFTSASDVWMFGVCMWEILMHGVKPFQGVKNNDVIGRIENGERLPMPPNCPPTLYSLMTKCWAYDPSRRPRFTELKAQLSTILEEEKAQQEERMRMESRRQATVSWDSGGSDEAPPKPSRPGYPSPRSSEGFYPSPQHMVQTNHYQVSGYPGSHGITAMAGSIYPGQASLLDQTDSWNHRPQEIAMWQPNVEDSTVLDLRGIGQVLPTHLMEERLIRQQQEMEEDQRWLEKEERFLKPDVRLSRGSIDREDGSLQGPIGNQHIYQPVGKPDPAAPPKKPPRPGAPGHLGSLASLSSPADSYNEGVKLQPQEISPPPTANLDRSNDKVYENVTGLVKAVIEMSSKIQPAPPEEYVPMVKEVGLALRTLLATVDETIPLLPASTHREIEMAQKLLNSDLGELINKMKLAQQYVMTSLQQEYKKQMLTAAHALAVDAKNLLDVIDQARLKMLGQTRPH
# [4] = tested on: Fibrinogen (Alexa647-labelled); assay: Alexa647-fibrinogen binding to printed small molecules – biochemical, small-molecule microarray, 635/667 nm fluorescence, artefact control for SMM control-protein annotation, profiling panel (AID 1131); settings: fibrinogen-A647 binding fluorescence, higher = more signal;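 also: z-score merges 667 nm fluorescence with per-spot signal-to-noise over triplicate slides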
# [5] = biological target: Follistatin (Homo sapiens) (UniProt P19883); assay: FST protein binding to printed compounds – biochemical, small-molecule microarray, 635/667 nm fluorescence, primary screen (AID 1132); settings: 635 nm fluorescence, higher = more signal
# Sequence of Follistatin (Homo sapiens) (P19883 whole entry, looked up): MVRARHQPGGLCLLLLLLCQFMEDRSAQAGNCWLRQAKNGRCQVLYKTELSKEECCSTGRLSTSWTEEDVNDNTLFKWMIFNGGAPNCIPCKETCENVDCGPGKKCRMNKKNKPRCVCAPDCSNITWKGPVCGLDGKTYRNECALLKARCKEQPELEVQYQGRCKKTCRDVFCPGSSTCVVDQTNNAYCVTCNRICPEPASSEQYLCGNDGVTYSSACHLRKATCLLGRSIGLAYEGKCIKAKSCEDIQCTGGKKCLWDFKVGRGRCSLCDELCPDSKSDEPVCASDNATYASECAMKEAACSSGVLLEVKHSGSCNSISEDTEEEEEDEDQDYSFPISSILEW
# [6] = biological target: Fibroblast growth factor 2 (Homo sapiens) (UniProt P09038); assay: basic fibroblast growth factor binding to printed compounds – biochemical, small-molecule microarray, 635/667 nm fluorescence, primary screen (AID 1133); settings: FGF2, fluorescence 635/667, higher = more signal
# Sequence of Fibroblast growth factor 2 (Homo sapiens) (P09038 whole entry, looked up): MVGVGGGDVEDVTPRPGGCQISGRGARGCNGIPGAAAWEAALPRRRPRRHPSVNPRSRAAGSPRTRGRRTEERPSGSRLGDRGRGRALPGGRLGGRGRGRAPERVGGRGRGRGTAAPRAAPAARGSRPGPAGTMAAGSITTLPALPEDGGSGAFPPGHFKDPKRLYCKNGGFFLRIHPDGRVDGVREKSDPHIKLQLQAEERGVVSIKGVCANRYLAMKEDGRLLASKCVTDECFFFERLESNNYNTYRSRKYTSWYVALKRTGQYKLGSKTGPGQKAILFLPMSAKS
# [7] = JC-1 mitochondrial potential readout, lung cancer cells – cell-based, A549, JC-1 fluorescence, basal, 24 h, 100 nL, profiling panel (AID 1138); settings: higher = more signal;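 also: A549 lung adenocarcinoma cells under basal conditions with no added stimulus; test concentration not given here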
# [8] = tested on: Lefty1; assay: Lefty1 protein binding to printed compounds – biochemical, small-molecule microarray, 635/667 nm fluorescence, primary screen (AID 1139); settings: fluorescence 635/667, higher = more signal
# [9] = tested on: wheat germ agglutinin (Triticum aestivum), Alexa647-labelled; assay: Alexa647-WGA lectin binding to printed small molecules – biochemical, small-molecule microarray, 635/667 nm fluorescence, artefact control for SMM control-protein annotation, profiling panel (AID 1140); settings: WGA-A647 binding, 635 nm fluorescence, higher = more signal;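 also: score merges 667 nm feature emission with signal to noise over triplicate slides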
# [10] = biological target: Luciferin 4-monooxygenase (Photinus pyralis) (UniProt P08659); assay: inhibition of purified Photinus pyralis luciferase – biochemical, luminescence, purified enzyme, 2006 set, primary screen (AID 1141); settings: purified firefly luciferase, SteadyGlo luminescence, 30 min; higher = more signal, called active from +8 up or from −8 down;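 also: cell-free assay with purified firefly luciferase at 100 ng per well in PBS; test concentration not given here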
# Sequence of Luciferin 4-monooxygenase (Photinus pyralis) (P08659 whole entry, looked up): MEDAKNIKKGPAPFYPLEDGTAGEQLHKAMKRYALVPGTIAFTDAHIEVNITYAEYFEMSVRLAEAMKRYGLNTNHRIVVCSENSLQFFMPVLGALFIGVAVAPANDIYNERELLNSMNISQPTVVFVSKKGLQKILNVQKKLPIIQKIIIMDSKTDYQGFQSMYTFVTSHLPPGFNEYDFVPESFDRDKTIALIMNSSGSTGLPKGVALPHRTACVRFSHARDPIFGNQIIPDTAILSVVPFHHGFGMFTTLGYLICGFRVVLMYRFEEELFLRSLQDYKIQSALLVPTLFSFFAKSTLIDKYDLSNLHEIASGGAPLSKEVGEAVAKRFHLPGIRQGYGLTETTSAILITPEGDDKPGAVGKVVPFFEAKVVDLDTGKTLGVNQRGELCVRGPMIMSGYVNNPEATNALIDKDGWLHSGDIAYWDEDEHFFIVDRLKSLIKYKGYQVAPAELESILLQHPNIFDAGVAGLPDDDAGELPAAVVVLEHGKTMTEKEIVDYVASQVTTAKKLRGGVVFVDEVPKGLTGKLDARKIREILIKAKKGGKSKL
# [11] = tested on: Wnt5a (protein binding on small-molecule microarray); assay: small molecules binding Wnt5a protein – biophysical, small-molecule microarray, 635/667 nm fluorescence, primary screen (AID 1142); settings: 635 nm fluorescence, higher = more signal;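 also: fluorescence read at 667 nm with signal to noise per printed feature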
# [12] = ATP-based viability of Huh7 replicon cells – cell-based, CellTiter-Glo luminescence, basal, 48 h, cytotoxicity control for HCV replication inhibitor project, primary screen (AID 1143); settings: higher = more signal, called active from +8 up or from −8 down;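 also: Huh7 hepatoma cells carrying a hepatitis C replication reporter with no stimulus; test concentration not given here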
# [13] = Pseudomonas biofilm growth suppression – PAO1 strain, BacTiter-Glo luminescence, LB-PBS, primary screen (AID 1144); settings: P. aeruginosa PAO1 biofilm, 12 h, higher = more signal
# [14] = basal CRE-LacZ reporter activity in PC12 – cell-based, unstimulated, primary screen (AID 1145); settings: no forskolin, luminescence, 4.5 h, higher = more signal, called active from +8 up or from −8 down
# [15] = forskolin-driven CRE-LacZ activity in PC12 – cell-based, CRE-LacZ reporter, forskolin-stimulated, primary screen (AID 1146); settings: luminescence, 4.5 h, higher = more signal, called active from +8 up or from −8 down;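 also: PC12 cells with 6xCRE LacZ reporter stimulated by forskolin 10 µM; beta-galactosidase reporter signal reflecting CREB driven transcription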
# [16] = biological target: Streptavidin (Streptomyces avidinii) (UniProt P22629); assay: compounds binding control protein streptavidin – biophysical, small-molecule microarray, 635/667 nm fluorescence, artefact control for SMM compound annotation, primary screen (AID 1147); settings: higher = more signal;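 also: signal reflects streptavidin binding to arrayed compounds as a control protein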
# Sequence of Streptavidin (Streptomyces avidinii) (P22629 whole entry, looked up): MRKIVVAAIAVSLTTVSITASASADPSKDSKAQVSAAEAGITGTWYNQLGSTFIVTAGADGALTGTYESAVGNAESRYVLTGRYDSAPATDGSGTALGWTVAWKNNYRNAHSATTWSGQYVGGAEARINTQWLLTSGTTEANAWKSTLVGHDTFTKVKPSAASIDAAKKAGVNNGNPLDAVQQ
# [17] = probe aInhba binding on compound microarray – biochemical, small-molecule microarray, 635/667 nm fluorescence, primary screen (AID 1148); settings: higher = more signal;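 also: score merges 667nm spot fluorescence with signal-to-noise for antibody binding to printed compounds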
# [18] = biological target: Torsin-1A (Homo sapiens) (UniProt O14656); assay: TOR1A wild-type binding on microarray – cell lysate, small-molecule microarray, lysate, 635/667 nm, primary screen (AID 1149); settings: COS7 hTOR1A-WT lysate, 635 nm fluorescence, higher = more signal
# Sequence of Torsin-1A (Homo sapiens) (O14656 whole entry, looked up): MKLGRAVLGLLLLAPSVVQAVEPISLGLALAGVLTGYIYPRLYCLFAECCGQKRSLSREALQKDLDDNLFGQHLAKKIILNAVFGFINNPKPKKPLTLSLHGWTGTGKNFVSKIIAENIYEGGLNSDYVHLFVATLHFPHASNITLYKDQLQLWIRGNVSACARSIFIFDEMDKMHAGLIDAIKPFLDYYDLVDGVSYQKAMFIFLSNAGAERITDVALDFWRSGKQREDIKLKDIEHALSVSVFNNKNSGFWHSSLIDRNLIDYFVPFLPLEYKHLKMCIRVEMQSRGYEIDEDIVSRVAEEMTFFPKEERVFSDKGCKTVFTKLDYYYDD
# [19] = biological target: Torsin-1A (Homo sapiens) (UniProt O14656); assay: torsin A mutant lysate binding on microarrays – cell lysate, small-molecule microarray, COS7 lysate, 635/667 nm fluorescence, primary screen (AID 1150); settings: COS7 hTOR1A mutant lysate, 635 nm fluorescence, higher = more signal;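 also: score pools 667 nm emission and signal to noise measuring lysate protein binding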
# [20] = tested on: Sonic hedgehog protein (Shh); assay: Sonic hedgehog microarray binding compounds – biochemical, small-molecule microarray, 635/667 nm fluorescence, primary screen (AID 1151); settings: 635 nm fluorescence, higher = more signal;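 also: Shh protein binding to compounds spotted on small-molecule microarray slides; score combines spot fluorescence intensity with signal-to-noise across triplicate slides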
Compound,composite z-score [1],composite z-score [2],composite z-score [3],composite z-score [4],composite z-score [5],composite z-score [6],z-score [7],composite z-score [8],composite z-score [9],z-score [10],composite z-score [11],z-score [12],z-score [13],z-score [14],z-score [15],composite z-score [16],composite z-score [17],composite z-score [18],composite z-score [19],composite z-score [20]
COc1ccc([Si](C)(C)[C@@H]2[C@@H](CCn3cc([C@H](O)c4ccccc4)nn3)O[C@]3(C(=O)N(Cc4cccc(N5CCOC5=O)c4)c4ccccc43)[C@H]2C)cc1,-1.11,-0.576,-0.753,-1.23,-1.68,-0.977,2.14,-1.31,-0.452,-1.5 (inactive),-0.105,-1.08 (inactive),-1.69 (inactive),0.134 (inactive),-1.36 (inactive),-0.469,-0.292,-0.568,-0.668,-0.98
CCOC(=O)C[C@H]1[C@H](OC(=O)c2ccc(-c3ccccc3)cc2)[C@@H](NC(=O)Cc2ccc(OC)cc2)c2cc(OCCCO)ccc2N1C(=O)c1ccc2ccccc2n1,0.262,0.644,0.529,0.897,-0.0303,-0.433,0.895,0.484,0.419,-0.639 (inactive),0.163,0.429 (inactive),0.26 (inactive),-0.0529 (inactive),-0.489 (inactive),0.8,-0.0468,0.33,-0.0342,-0.525
CC(=O)NCCCC[C@@H]1NC(=O)[C@@H]2C[C@H](C(=O)NCCCCN(C)C)[C@H](c3ccc(O)cc3)N2C1=O,0.231,-0.529,-0.2,-2.52,0.296,1.14,0.485,-0.0932,0.225,0.869 (inactive),-0.465,0.0068 (inactive),-1.02 (inactive),-0.809 (inactive),-0.174 (inactive),-0.506,-0.23,-0.893,-0.88,0.54
CCCCCCc1nc(CCCc2cc3c(c(CCCCCC)n2)[Si](C(C)C)(C(C)C)OC3)cc2c1[Si](C(C)C)(C(C)C)OC2,-0.658,-1.19,-0.0475,-1.14,0.597,-0.13,0.531,0.0479,-0.973,0.651 (inactive),-0.0564,-5.79 (inactive),-0.194 (inactive),1.78 (inactive),0.444 (inactive),1.91,-0.101,-0.333,0.0509,0.551
C[C@]1(C(=O)NCc2ccccc2)c2ccccc2C(=O)N(Cc2ccc(OC(F)(F)F)cc2)[C@H]1c1ccc(CO)cc1,1.71,1.02,0.549,-0.38,0.49,-0.186,1.27,-0.111,-0.403,0.882 (inactive),0.272,-3.15 (inactive),-0.808 (inactive),0.414 (inactive),-0.958 (inactive),-0.232,-0.0719,-0.0977,0.223,-0.135

# — PubChem BioAssay
